Compound activity from PubChem BioAssay.
Pf growth 96h: P. falciparum growth inhibition at 96 hour, primary screen for plastid delayed-death inhibitors; P. falciparum luciferase reporter growth, 96 h; Potency, µM (titrated, usually from 28.7 µM), without a hit: at the highest dose activity change, negative = inhibition, hits mostly inhibitors; 320,000 tested, 6.9% active; AID 504834; note: % is set by controls: 0 for no effect and ±100 for the full control effect
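Plates of compound plus infected erythrocytes (2% hematocrit, 0.05% parasitemia final) incubate 96 hours, 37 C, 5% CO2. Detection reagent added; reduced luminescence from the parasites' luciferase reporter flags inhibition.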
HCV inhibitor: blocks hepatitis C virus; Huh7.5.1 HCVcc-Cre infection, luciferase reporter, 44 h; Potency, µM (highest dose often 41.8 µM), inactives show top-dose activity change, negative = inhibition, most hits filed as inhibitors; 340,000 tested, 3.4% active; AID 651820; note: % is set by controls: 0 for no effect and ±100 for the full control effect
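Compounds are dispensed onto cells plated 4 h earlier at 1,000 per well, with HCVcc-Cre virus (about 0.5 moi) added next. Following 44 h of culture, luminescent signal is measured for 15 sec after 15 min with substrate at room temperature.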
AMA1-RON2 inh: inhibitors of Plasmodium falciparum AMA1-RON2 interaction; AlphaScreen AMA1-biotinylated RON2 peptide binding; Potency, µM (highest dose often 58.2 µM), without a hit: at the top dose activity change, negative = inhibition, actives largely listed as inhibitors; 360,000 tested, 0.2% active;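 note: 0% = vehicle wells and -100% = peptide control; nearly all actives have a fitted effect of over 45% in size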
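AMA1 (3D7) with his tag at 25 nM final met compounds first, then biotinylated RON2 peptide at 25 nM; detection used donor plus acceptor beads, 10 µg/mL apiece, read by AlphaScreen after 30 min at room temperature.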
NS1 function inh: blocks influenza NS1 protein function. Potency, µM (top dose mostly 46.1 µM), for the others: at the top dose activity, positive = more growth. 270,000 tested, 0.4% active. AID 2326; calls by dose curve; note: actives are rising curves; nearly all actives have a fitted effect of over 50% in size
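A cell-based growth assay was used: compounds that relieve NS1-induced slow growth of budding yeast raise OD600. Assay medium was yeast nitrogen base with ammonium sulphate and -URA supplement, pH 6.0, with 2% galactose.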
SARS PLP yeast: SARS-CoV PLP inhibition in yeast. 330,000 tested, 0.19% active. Potency, µM (titrated, usually from 32.9 µM), for inactives: at the highest dose activity, positive = growth rescue, actives largely listed as activators. S. cerevisiae expressing SARS-CoV PLpro, growth rescue; calls by dose curve; note: 0% is about no effect; nearly all actives have a fitted effect of over 55% in size
Pf growth 48h: P. falciparum growth inhibition at 48 hours (one generation); 310,000 tested, 5.9% active; P. falciparum luciferase growth in erythrocytes, 48 h; Potency, µM (series often up to 28.7 µM), for inactives: at the top dose activity change, negative = inhibition, hits mostly inhibitors; AID 504832; note: % is set by controls: 0 for no effect and ±100 for the full control effect
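Luciferase-expressing parasites in RBCs, 2% Hct / 0.1% parasitemia final; RPMI 1640 + 0.5% Albumax; 37 C, 5% CO2, one generation; luminescence read-out, lower signal = inhibition.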
Active calls of the source: *; ? = inconclusive; · = no result given; [ ] = another dose, or the depositor's remark. Shown are actives, neighbours in structure and some others; about 12% of the full set was active somewhere. Unless noted, calls come from the whole dose curve; as a rule, active = well fitted curve in the direction sought with a large enough effect; inconclusive = small, poorly fitted or top-dose-only effect, or another doubt; inactive = no such curve, though single readings can be large; an effect the other way counts as inactive or inconclusive. Potency is the fitted concentration of half-maximal effect.

SMILES | Pf growth 96h | HCV inhibitor | AMA1-RON2 inh | NS1 function inh | SARS PLP yeast | Pf growth 48h
COc1ccc(S(=O)(=O)N2CCC(C(=O)NCCC(=O)Nc3ccc(Cl)cc3)CC2)cc1 | ? | 5% | 5% | 9% | 10% | -4%
Cc1cccc2c(N)c3c(nc12)CCCC3 (tested in a mixture with another compound) | ? | ? | -4% | 6% | 1% | 4.7µM*
Cc1nc(SCC(=O)N2c3ccccc3NC(=O)CC2C)c2c(C)c(C)sc2n1 (stereo unspecified) | 13µM* | -20% | 28% | · | -2% | ?
O=C1NCCc2c1[nH]c1ccc([N+](=O)[O-])cc21 | 1% | ? | 2% | 1% | 2% | 8%
COc1ccc(CC(=O)NCC(=O)N/N=C(/C)c2ccco2)cc1 | -7% | 13% | 25% | · | 1% | 7%
CNS(=O)(=O)c1cccc(C(=O)OCC(=O)Nc2ccc3ccccc3c2)c1 | · | -4% | -6% | · | -5% | ·
Cn1c(O)c(N=NC(N)=S)c2ccccc21 | 12µM* | · | · | · | · | ?
O=C(Nc1ccc(F)c([N+](=O)[O-])c1)c1ccc2c(c1)C(=O)OC2=O | 54% | · | · | 8% | 2% | 44%
O=C(N1CCN=C1SCc1cccnc1)C12CC3CC(CC(C3)C1)C2 | -29% | -6% | 12% | 10% | 4% | 15µM*
CNC(=S)N(CCc1c(C)[nH]c2ccc(C)cc12)Cc1ccc(OC)c(OC)c1 | 10µM* | ? | -5% | 25% | -11% | ?
Oc1ccc(Br)cc1CN1CCN(c2ccccc2)CC1 | 63% | 8% | -9% | -22% | 1% | 1.7µM*
CCN(CC)CCCNC(=S)N1CCN(c2nc(-c3ccccc3)cs2)CC1 | 44% | 7.9µM* | -7% | 27% | 1% | ?
Cc1ccc(NC2CC(=O)N(c3ccc(N4CCCCC4)cc3)C2=O)cc1 (stereo unspecified) | 1.7µM* | -18% | -6% | 7% | 0% | 4%
Cc1ccc(-c2nc(Nc3cccc(O)c3)c3ccccc3n2)cc1 | ? | 28µM* | -12% | -34% | -6% | 8%[0.00184 µM]
COc1ccc(-c2nc3ccc(N4CCCC4)cc3c(=O)[nH]2)cc1OC | 5% | 10µM* | 8% | 13% | -5% | -3%
Cc1c(OCC(=O)N2CCC(C(=O)O)CC2)ccc2c3c(c(=O)oc12)CCC3 | 61% | 0.32µM* | -6% | 2% | 4% | 40%
O[C@H]1C[C@H](c2ccccc2)N(CC2CCCCC2)C[C@@H]1n1cc(C2CC2)nn1 | · | · | -8% | · | · | ·
COc1ccc(NC(=O)C(CCS(C)(=O)=O)NC(C)=O)cc1 (stereo unspecified) | 14% | 10% | 10% | -1% | 5% | 12%
O=C1OC/C(=C(/O)c2ccc(Cl)cc2)C1=O | -8% | 21% | -3% | -16% | -3% | 12µM*
C=CCn1c(COc2ccc3c(c2)CCCC3)nnc1SCC(=O)Nc1cccc(SC)c1 | -7% | 11µM* | -8% | -8% | -7% | -22%
O=C(CSc1nnc(CCCN2C(=O)c3cccc4cccc(c34)C2=O)n1-c1ccccc1)NCCCN1CCOCC1 | -20% | 52% | -10% | -10% | 27% | 9.3µM*
O=C(/C=C/c1ccccc1)Nc1ccc(C(=O)N2CCCCC2)cc1 | -5% | 0% | 2% | -5% | -1% | 2%
C[n+]1c2ccccc2nc2ccc(NCCO)cc21 | 0.13µM* | 14µM* | 20µM* | -1% | 0% | 0.12µM*
Cc1ccc(S(=O)(=O)N2CCN(C(=O)c3cc(S(=O)(=O)N(C)C)ccc3N3CCCC3)CC2)c(C)c1 | 5.2µM* | ? | -20% | · | 5% | 2.9µM*
COc1ccc(CC2(CO)CCN(CC3=CC[C@H]4C[C@@H]3C4(C)C)CC2)cc1 | 14% | -10% | -1% | -1% | 1% | 7.4µM*
SMILES | Pf growth 96h | HCV inhibitor | AMA1-RON2 inh | NS1 function inh | SARS PLP yeast | Pf growth 48h
Brc1cccc(CSc2nnc(-c3ccncc3)o2)c1 | 29% | ? | -10% | · | -2% | -22%
COc1ccc(C(=O)N2CCN(S(=O)(=O)c3ccc4c(c3)OCCO4)CC2)cc1OC | -4% | 1% | 0% | · | 1% | ?
O=C(CSc1ncnc2c1sc1ccccc12)Nc1ccc(Br)cc1 | 13µM* | -27% | 23% | 20% | 2% | -2%
Cc1ccc(C(=O)Sc2cccccc2=O)cc1 | 2.9µM* | -11% | 0% | -78% | -12% | 4.1µM*
Cc1cc(C)cc(Oc2nc3ccccn3c(=O)c2/C=C(\C#N)C(=O)NC2CCS(=O)(=O)C2)c1 (stereo unspecified) | -17% | -26% | 14% | -8% | -2% | ?
COc1ccc(CNc2ncc(-c3ccc(Cl)cc3)n2C)c(OC)c1OC | 2.9µM* | -16% | ? | -1% | -1% | -26%
CCc1nc2c(OCc3ccc(C(F)(F)F)cc3)cccn2c1N(C=O)Cc1ccc(OC)cc1 | · | · | -5% | · | · | ·
Cc1ccc(CNC(=O)c2ccc([N+](=O)[O-])o2)cc1 | 8.3µM* | ? | 0% | -148% | -36% | ?
Cc1nn(CC(=O)NCCc2ccc(Cl)cc2Cl)c(C)c1[N+](=O)[O-] | ? | ? | -3% | -5% | 15% | 12µM*
COc1cccc(Nc2nc(-c3ccccc3O)nc3ccccc23)c1 | 19% | ? | 0% | 2% | 1% | ·
COCc1nc(-c2ccc(-c3ccc(OC)cc3)nc2OC)no1 | ? | ? | -3% | -31% | -24% | 11%
CC(C)NC(=O)COc1coc(CN2CCN(c3cccc(Cl)c3)CC2)cc1=O | 12µM* | 3% | -6% | -5% | -4% | 2%
NS(=O)(=O)c1ccc(NS(=O)(=O)c2ccc(NC(=O)C3CC3)cc2)cc1 | 148% | 12% | 15% | 13% | -3% | ?
Cc1cccc(NS(=O)(=O)c2cccc(C(=O)NCCCN3CCOCC3)c2)c1 | -5% | 1% | 25% | · | -7% | -23%
COc1cccc(N2CC(C)Cn3c2nc2c3c(=O)[nH]c(=O)n2C)c1 (stereo unspecified) | -2% | -14% | -4% | -2% | -1% | 38%
